The target of test [1] is Tyrosine-protein kinase SYK (Homo sapiens) (UniProt P43405). The following applies: at 10 µM.
The target in test [2] is T1, Mitogen-activated protein kinase kinase kinase 7 (Homo sapiens) (UniProt O43318).
T1 sequence (whole entry): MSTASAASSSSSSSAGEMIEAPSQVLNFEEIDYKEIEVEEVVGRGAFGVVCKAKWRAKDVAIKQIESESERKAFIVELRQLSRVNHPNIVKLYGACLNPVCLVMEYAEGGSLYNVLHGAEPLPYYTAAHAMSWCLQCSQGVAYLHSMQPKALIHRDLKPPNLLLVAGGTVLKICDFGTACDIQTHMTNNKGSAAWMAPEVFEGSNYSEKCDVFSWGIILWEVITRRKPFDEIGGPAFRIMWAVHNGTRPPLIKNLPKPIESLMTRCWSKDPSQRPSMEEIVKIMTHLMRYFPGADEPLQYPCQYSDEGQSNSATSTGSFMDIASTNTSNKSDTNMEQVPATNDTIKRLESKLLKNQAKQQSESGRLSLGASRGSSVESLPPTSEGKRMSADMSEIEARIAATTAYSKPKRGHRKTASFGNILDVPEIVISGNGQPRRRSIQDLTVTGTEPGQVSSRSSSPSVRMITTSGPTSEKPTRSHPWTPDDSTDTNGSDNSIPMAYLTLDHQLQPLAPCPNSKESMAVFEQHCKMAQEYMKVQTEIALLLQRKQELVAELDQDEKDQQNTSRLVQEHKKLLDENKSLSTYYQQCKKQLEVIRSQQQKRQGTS
The following applies: at 1 µM.

In test [3] the target is T1, Mitogen-activated protein kinase kinase kinase 7 (Homo sapiens). The following applies: at 10 µM.
The target of test [4] is T2, Serine/threonine-protein kinase TAO1 (Homo sapiens) (UniProt Q7L7X3).
T2 sequence (whole entry): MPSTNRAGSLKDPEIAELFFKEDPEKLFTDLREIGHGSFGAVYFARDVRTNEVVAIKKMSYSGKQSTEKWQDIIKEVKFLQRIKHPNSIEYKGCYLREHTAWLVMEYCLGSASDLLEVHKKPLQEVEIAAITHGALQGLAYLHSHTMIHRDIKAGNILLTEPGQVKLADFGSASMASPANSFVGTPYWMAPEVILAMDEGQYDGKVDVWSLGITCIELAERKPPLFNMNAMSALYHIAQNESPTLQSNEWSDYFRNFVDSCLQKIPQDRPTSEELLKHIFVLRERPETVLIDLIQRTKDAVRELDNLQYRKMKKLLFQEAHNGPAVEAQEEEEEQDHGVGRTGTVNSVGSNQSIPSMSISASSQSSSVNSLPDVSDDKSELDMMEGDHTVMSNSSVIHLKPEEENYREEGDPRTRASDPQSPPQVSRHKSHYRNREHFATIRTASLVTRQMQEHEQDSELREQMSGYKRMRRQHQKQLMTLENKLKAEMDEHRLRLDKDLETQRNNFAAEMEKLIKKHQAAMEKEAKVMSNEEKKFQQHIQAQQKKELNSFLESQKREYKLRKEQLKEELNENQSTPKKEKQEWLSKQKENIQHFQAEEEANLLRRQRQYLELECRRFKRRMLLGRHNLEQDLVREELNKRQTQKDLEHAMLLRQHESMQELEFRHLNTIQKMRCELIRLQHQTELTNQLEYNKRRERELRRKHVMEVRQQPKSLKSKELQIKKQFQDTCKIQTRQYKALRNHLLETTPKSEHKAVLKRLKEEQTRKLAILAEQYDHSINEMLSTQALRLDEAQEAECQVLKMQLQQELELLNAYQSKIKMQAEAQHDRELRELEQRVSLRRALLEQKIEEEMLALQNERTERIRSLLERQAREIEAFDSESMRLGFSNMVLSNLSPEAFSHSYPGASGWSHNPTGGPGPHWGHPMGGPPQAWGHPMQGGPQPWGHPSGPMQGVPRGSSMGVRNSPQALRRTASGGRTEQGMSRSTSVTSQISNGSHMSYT
The following applies: at 1 µM.

In test [5] the target is T2, Serine/threonine-protein kinase TAO1 (Homo sapiens). The following applies: at 10 µM.
Test [6] addresses T3, Serine/threonine-protein kinase TAO2 (Homo sapiens) (UniProt Q9UL54).
T3 sequence (whole entry): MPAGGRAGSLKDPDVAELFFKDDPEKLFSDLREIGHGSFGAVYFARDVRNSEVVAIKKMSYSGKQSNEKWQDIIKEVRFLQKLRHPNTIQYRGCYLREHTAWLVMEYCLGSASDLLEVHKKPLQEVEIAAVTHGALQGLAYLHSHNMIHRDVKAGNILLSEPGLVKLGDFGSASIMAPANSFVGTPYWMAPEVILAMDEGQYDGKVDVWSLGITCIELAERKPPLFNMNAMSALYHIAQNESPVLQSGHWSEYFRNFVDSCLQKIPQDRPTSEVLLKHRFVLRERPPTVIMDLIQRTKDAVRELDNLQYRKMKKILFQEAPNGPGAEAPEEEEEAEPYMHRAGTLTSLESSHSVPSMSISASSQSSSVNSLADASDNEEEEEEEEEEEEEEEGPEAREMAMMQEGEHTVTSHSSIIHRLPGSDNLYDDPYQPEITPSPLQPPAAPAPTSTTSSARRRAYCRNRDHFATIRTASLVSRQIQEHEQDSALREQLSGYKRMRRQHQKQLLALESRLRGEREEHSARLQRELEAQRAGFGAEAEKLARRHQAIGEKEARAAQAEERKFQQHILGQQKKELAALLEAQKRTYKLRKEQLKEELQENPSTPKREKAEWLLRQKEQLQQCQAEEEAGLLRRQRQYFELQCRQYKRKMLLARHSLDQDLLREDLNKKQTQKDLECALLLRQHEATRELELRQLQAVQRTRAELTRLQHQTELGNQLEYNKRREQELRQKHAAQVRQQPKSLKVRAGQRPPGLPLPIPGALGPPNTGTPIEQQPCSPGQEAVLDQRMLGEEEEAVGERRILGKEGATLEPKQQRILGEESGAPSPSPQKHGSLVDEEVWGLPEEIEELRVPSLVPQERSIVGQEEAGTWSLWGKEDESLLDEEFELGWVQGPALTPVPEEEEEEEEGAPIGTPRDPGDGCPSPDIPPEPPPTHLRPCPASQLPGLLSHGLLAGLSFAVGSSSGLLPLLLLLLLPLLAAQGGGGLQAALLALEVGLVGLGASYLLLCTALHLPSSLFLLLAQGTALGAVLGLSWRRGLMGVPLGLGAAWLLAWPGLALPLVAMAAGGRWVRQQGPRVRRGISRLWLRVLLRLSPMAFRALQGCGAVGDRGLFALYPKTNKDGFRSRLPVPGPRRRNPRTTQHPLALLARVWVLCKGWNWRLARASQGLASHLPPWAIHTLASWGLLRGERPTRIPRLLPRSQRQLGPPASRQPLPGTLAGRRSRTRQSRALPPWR
The following applies: at 1 µM.

For test [7], the target named is T3, Serine/threonine-protein kinase TAO2 (Homo sapiens). As to conditions: at 10 µM.
Test [8] has as its target T4, Serine/threonine-protein kinase TAO3 (Homo sapiens) (UniProt Q9H2K8).
T4 sequence (whole entry): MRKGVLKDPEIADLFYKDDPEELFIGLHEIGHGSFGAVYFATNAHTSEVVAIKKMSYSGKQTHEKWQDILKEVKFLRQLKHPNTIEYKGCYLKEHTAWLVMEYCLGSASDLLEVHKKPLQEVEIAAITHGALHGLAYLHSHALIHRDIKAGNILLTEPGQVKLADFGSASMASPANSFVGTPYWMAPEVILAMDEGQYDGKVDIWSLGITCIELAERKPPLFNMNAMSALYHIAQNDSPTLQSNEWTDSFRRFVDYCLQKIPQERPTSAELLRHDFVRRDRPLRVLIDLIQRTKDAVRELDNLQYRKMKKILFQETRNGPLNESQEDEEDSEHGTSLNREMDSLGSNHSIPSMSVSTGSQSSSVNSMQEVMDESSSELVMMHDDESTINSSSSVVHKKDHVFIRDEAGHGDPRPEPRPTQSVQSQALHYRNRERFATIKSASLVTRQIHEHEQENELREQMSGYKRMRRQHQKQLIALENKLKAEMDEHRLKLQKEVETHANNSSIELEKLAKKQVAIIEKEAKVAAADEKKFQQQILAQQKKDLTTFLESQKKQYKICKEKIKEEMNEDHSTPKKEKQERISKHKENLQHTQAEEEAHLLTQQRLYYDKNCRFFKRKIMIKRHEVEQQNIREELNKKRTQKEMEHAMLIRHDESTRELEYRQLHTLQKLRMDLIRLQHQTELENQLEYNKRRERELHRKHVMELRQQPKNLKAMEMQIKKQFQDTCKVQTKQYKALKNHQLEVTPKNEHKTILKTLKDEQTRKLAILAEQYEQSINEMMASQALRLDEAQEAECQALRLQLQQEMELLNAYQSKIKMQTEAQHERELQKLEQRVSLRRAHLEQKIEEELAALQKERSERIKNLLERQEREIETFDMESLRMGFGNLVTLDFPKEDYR
As to conditions: at 1 µM.

For test [9], the target named is T4, Serine/threonine-protein kinase TAO3 (Homo sapiens). The following applies: at 10 µM.
Test [10] concerns the target T5, Serine/threonine-protein kinase TBK1 (Homo sapiens) (UniProt Q9UHD2).
T5 sequence (whole entry): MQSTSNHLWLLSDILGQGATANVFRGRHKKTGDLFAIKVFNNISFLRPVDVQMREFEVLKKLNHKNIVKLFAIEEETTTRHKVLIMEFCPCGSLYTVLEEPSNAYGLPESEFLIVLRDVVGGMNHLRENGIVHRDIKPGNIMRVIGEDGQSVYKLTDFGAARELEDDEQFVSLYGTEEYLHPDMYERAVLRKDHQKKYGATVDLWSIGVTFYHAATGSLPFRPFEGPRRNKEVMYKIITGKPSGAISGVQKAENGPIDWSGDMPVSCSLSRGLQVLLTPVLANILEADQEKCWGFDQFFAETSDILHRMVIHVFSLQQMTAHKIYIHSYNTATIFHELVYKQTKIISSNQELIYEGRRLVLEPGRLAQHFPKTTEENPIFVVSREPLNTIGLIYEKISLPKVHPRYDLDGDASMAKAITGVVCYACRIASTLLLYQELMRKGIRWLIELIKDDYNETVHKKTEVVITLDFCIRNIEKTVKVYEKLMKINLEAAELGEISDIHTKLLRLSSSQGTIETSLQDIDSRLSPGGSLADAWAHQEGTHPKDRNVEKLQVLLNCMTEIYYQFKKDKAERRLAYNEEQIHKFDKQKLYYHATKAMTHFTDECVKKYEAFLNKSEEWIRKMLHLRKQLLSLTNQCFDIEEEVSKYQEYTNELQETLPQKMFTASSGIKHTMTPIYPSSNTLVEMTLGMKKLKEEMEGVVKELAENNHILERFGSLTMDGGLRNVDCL
As to conditions: at 1 µM.

The structures appear in SMILES notation.

Consider `Cn1cc(/C=C2\C(=O)Nc3ccc(S(N)(=O)=O)cc32)c2ccccc21`, for which the residual activity worked out at 28% in [1]; 92% in [2]; 77% in [3]; 74% in test [4]; 37% in test [5]; 100% in test [6]. For the same compound, the residual activity in [7] was determined as 88%; in [8], 74%; in test [9], 66%; in [10], 8%.
